Source: PubChem
hcDAF12 agonist: activators of H. contortus DAF-12 nuclear receptor | HEK293 hcDAF-12 lit1-tk-luc reporter, luminescence; 0% DMSO, 100% Δ7-dafachronic acid | hit rate 1.4% among 370,000 | activation, % at 6.8 µM;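 active = activation above the mean of all tested compounds plus 3 SD, cut at about 5.5% in these data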;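 also: 100% = response to 3 µM Δ7-dafachronic acid high control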
hgDAF-12 ag: activates the H. glycines DAF-12 receptor ligand-binding domain. HEK293 GAL4-hgDAF12 UAS-luciferase reporter, agonist luminescence; normalized to butyrate control. activation, % at 6.8 µM. hit rate 1.8% among 370,000;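 active = activation above a cutoff set at the mean of all screened compounds plus 3 SD, cut at about 10% in these data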;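 also: 0% = DMSO wells and 100% = sodium butyrate wells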
DAX1 inh-1: inhibitors of human orphan nuclear receptor DAX1 (NR0B1); P51843; hit rate 0.99% among 340,000; HEK293 Gal4-DAX1 luciferase reporter, luminescence; inhibition, % at 6.75 µM;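 active = inhibition above the mean over all tested compounds plus 3 SD, cut at about 4.2% in these data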;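 also: 0% = DAX1-transfected cells with DMSO and 100% = empty-vector control cells with DMSO; inhibition shows as a rise in luminescence from relieved DAX1 repression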
Target sequence (P51843 207-470 limits assumed): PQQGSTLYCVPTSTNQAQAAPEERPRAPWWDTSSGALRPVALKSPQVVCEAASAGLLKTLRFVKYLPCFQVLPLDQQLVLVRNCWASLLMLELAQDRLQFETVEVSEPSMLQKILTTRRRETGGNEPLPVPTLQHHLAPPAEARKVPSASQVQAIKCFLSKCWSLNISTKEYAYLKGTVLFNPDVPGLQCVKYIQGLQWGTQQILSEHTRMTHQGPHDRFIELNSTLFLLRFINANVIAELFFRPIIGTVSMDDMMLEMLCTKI
DAX1 inh-2: blocks DAX1 repression of SF-1 activated StAR promoter; HEK293T StAR-luciferase reporter, SF-1/DAX-1 repression relief; inhibition, % at 6.8 µM; hit rate 1.1% among 370,000; AID 652010;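 active = inhibition above the mean over all tested compounds plus 3 SD, cut at about 3.6% in these data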;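 also: 0% = DAX-1 cells with DMSO and 100% = cells lacking DAX-1 with DMSO; higher inhibition means more luminescence from relief of DAX-1 repression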
ssDAF-12 act: activates DAF-12 receptor from parasite S. stercoralis | AID 652126 | activation, % at 6.8 µM | hit rate 1% among 370,000 | HEK293 ssDAF-12/GRIP1 lit1-tk-luc reporter, luminescence; % of 3 µM dafachronic acid response;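 active = activation above the mean over all tested compounds plus 3 SD, cut at about 0.9% in these data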;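 also: 0% = DMSO-only wells and 100% = 3 µM delta7-dafachronic acid wells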
AHR activator: activators of human aryl hydrocarbon receptor. AHR-responsive luciferase reporter cells, luminescence. activation, % at 5 µM. P35869. hit rate 2.5% among 320,000; in the data active = activation above about 47%;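 also: 0% = vehicle wells and 100% = reference agonist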
DAX1 inh confirm: NR0B1 (human) inhibition, confirmation; shares compounds with DAX1 inh-2; HEK293T StAR-promoter luciferase reporter, SF-1/DAX-1 repression; inhibition, % at 6.8 µM; hit rate 87% among 2,400; AID 652134;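 active = inhibition above the average of every tested compound plus 3 SD, cut at about 3.8% in these data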;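 also: 0% = DAX-1 cells with DMSO and 100% = no DAX-1 control cells with DMSO; active compounds raise luminescence by relieving repression of the StAR reporter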
SF1 AF2mut Luc: nonselective inhibitor or artifact in SF-1 mutant DAX1 counter-screen | shares compounds with DAX1 inh-2 | HEK293 StAR-luciferase, SF-1 AF2 mutant, luminescence | inhibition, % at 6.8 µM | hit rate 78% among 2,400;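 active = inhibition above the mean of all tested compounds plus 3 SD, cut at about 3% in these data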;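 also: 0% = DAX-1 transfected cells with DMSO and 100% = cells without DAX-1 with DMSO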
* = called active by the depositor; . = no result given. Shown are actives, neighbours in structure and some others; about 5.7% of the full set was active somewhere.

SMILES | hcDAF12 agonist | hgDAF-12 ag | DAX1 inh-1 | DAX1 inh-2 | ssDAF-12 act | AHR activator | DAX1 inh confirm | SF1 AF2mut Luc
Cc1ccc2nc(N3CCN(C(=O)c4ccc(F)cc4)CC3)c(C#N)cc2c1 | 1 | -1 | 0 | -1 | -1 | 11 | . | .
O=C(NC(=S)NN1CCOCC1)c1cc(Br)ccc1Cl | 1 | 0 | 0 | 5.2* | -1 | -1 | 0 | 0
Cn1cccc1C(=O)NC(=O)COC(=O)CCNS(=O)(=O)c1ccc(Cl)cc1 | -1 | 1 | 0 | 0 | -1 | 1 | . | .
COc1ccccc1CC(=O)Nc1cccc2ccccc12 | -2 | -1 | -1 | 0 | -1 | -1 | . | .
Cc1c(Cl)cccc1NC(=O)N1CCCC1 | 0 | 2 | 0 | 0 | -2 | -2 | . | .
CC1CCN(c2ccc(-c3cccc(NC(=O)c4ccco4)c3)nn2)CC1 | 3 | 10 | -1 | 8.0* | 0 | -11 | 11* | 3.4*
NC(CSC1(c2cccc3ccccc23)c2ccccc2-c2ccccc21)C(=O)O (centres undefined) | -2 | -2 | 0 | -4 | -1 | . | . | .
CCOC(=O)C(NC(=O)Nc1ccc(Cl)cn1)(Oc1ccc(F)cc1)C(F)(F)F (centres undefined) | 4 | 7 | 1 | 4.8* | 0 | 5 | 4.0* | 3.2*
COc1cc(NC2c3ccccc3C(=O)N2c2ccc(C)cn2)cc(OC)c1OC (centres undefined) | 2 | 8 | 4 | 6.1* | 0 | 13 | 3 | 3.1*
COc1ccc(-c2ccc(NC(=O)c3ccco3)cc2)nn1 | 3 | 8 | -4 | 9.0* | 0 | -8 | 13* | 1
Cc1cccc(NS(=O)(=O)c2cccc(C(=O)NCC3(N4CCCCC4)CCCCC3)c2)c1 | 2 | 1 | 1 | 5.0* | -1 | 2 | 3 | 1
COc1ccc(Cl)cc1NC(=O)c1noc2c1CCCC2 | 3 | 0 | 1 | 0 | -1 | 22 | . | .
CCN1CCN(c2ccc(NC(=O)c3ccc4c(c3)OCCO4)cc2C)CC1 | 4 | 11* | 3 | 7.9* | 0 | . | 11* | 5.2*
O=C(NCCc1ccccc1)C1=COCCO1 | 4 | 8 | 1 | 7.8* | -1 | 3 | 8.7* | 6.5*
Cc1cccc(NC(=O)C(C)SCc2nc3sc(C)c(C)c3c(=O)[nH]2)n1 (centres undefined) | -1 | -4 | 0 | 0 | -1 | 7 | . | .
CN1CCN(C(=O)c2ccccc2NC(=O)c2sc3ccccc3c2Cl)CC1 | 0 | -1 | 2 | 0 | -1 | 8 | . | .
CCN(C(=O)COC(=O)CSc1ccc([N+](=O)[O-])cc1)C1CCS(=O)(=O)C1 (centres undefined) | -2 | 2 | 1 | 0 | -1 | -1 | . | .
CC(=O)c1c(C)[nH]c(C(=O)Nc2ccccn2)c1C | 2 | 8 | 0 | 7.5* | 0 | 71* | 9.1* | 6.3*
Cc1cccc(CN2CCCC(C(=O)Nc3ccc(-c4cscn4)cc3)C2)c1 (centres undefined) | -3 | 2 | 0 | 4.6* | -1 | . | 3 | -1
Nc1cc(=O)[nH]c(SCC(=O)Nc2nc3ccc([N+](=O)[O-])cc3s2)n1 | . | . | . | . | . | 4 | . | .
Nc1nc2ccccc2n1S(=O)(=O)c1ccccc1 | -1 | -1 | . | 4.8* | -1 | . | 2 | 1
CC(C)c1cc(N2CCOCC2)n2ncc(-c3ccccc3)c2n1 | 3 | -1 | 3 | 0 | -1 | . | . | .
O=C(Nc1ccc(Br)cc1)NC1CCCCCCC1 | 1 | 11* | 2 | 5.1* | 0 | 14 | 9.1* | 6.0*
C=CCn1c(=N)n(CC(=O)OC)c2ccccc21 | 0 | -1 | 2 | 1 | -1 | 4 | . | .
CCCc1c(C)c2cc(C)ccc2[nH]c1=O | -1 | -1 | -1 | 0 | -1 | 11 | . | .
